The sample as a whole holds a higher share of hits than the screen did.
p53 reactivation: re-activators of mutant p53 | H1299 p53-A138V BP100-luciferase reporter, luminescence, 24 h | Potency, µM (series often up to 92.2 µM), without a hit: at the highest dose activity change, positive = activation, most hits filed as activators | 0.063% of 320,000 active | AID 504706; active = well fitted activation curve with a large enough effect; inconclusive = small, poorly fitted or top-dose-only effect; inactive = no such curve, though single readings can be large or run the other way; note: potency is the fitted concentration of half-maximal effect; % of control where 0% means no effect; nearly all actives have a fitted effect of over 45% in size
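p53-null H1299 cells stably carrying temperature-sensitive p53-A138V and a BP100-luciferase reporter were pinned with compounds (4-point, 1:5 series) and held 24 hrs at 37 deg C. Luminescence was read 10 min after detection reagent.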
MLL CXXC-DNA inh: blocks binding of human MLL CXXC domain to DNA; MLL-CXXC / FITC-HOXA9 DNA fluorescence polarization; Potency, µM (top dose mostly 115 µM), for the others: at the highest dose activity change, negative = inhibition, most hits filed as inhibitors; AID 2662; 0.037% of 290,000 active; active = well fitted inhibition curve with a large enough effect in the polarisation, with a control signal flat, not every such curve was filed as active; inconclusive = small, poorly fitted or top-dose-only effect, or effect the other way, or a change in a side signal; inactive = no such curve, though single readings can be large or run the other way; the % refers to the polarisation; note: potency is the fitted concentration of half-maximal effect
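Fluorescence polarization: 7 uM MLL-CXXC (stock) preincubated 5 min with compounds, then 50 nM fluorescein-HOX-A9 DNA (stock) added; 30 min ambient. Buffer 50 mM Tris-HCl pH 7.5, 50 mM NaCl, 1 mM DTT, 0.05% BSA.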
ClpP mod: qHTS Assay for Activators of ClpP | purified B. subtilis ClpP, FRET peptide cleavage, 20 min | ATP-dependent Clp protease proteolytic subunit (Bacillus subtilis (strain 168)), P80244 | Potency, µM (top dose mostly 57.5 µM), for the others: at the top dose activity change, negative = active | 1.9% of 340,000 active; active = well fitted falling curve with a large enough effect; inconclusive = small, poorly fitted or top-dose-only effect; inactive = no such curve, though single readings can be large or run the other way; note: potency is the fitted concentration of half-maximal effect; the source files actives as falling curves though it sought activators and does not explain the sign; nearly all actives have a fitted effect of over 65% in size
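FRET quenching reversal measured ClpP activation: 10 microg/mL B. subtilis ClpP at pH 8 with the FRET-FV decapeptide, read at 430 nm after 320 nm excitation. The 20-min minus 0-min signal was scaled between DMSO/no-enzyme wells and ADEP (5.8 microM final).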
Menin-MLL TR inh: menin-MLL binding inhibition, Texas Red mutant peptide; O00255; Menin + Texas Red MLL mutant peptide, fluorescence polarization; Potency, µM (doses to about 61.6 µM), for inactives: at the top dose FP activity change, negative = inhibition, usual class: inhibitors; 0.23% of 270,000 active; active = well fitted inhibition curve with a large enough effect in the polarisation, with a control signal flat, not every such curve was filed as active; inconclusive = small, poorly fitted or top-dose-only effect, or effect the other way, or a change in a side signal; inactive = no such curve, though single readings can be large or run the other way; the % refers to the polarisation; note: potency is the fitted concentration of half-maximal effect; % of control where 0% means no effect
Menin MLL FP FL: displaces fluorescein MLL peptide from human menin. Fluorescence polarization, fluorescein-MLL peptide displacement from menin. FP activity change, % at 61.4 µM. 290,000 tested, under 10 active. AID 1766; active = well fitted curve in the direction sought with a large enough effect in the polarisation, not every such curve was filed as active; inconclusive = small, poorly fitted or top-dose-only effect, or effect the other way, or a change in a side signal; inactive = no such curve, though single readings can be large or run the other way; the % refers to the polarisation; note: % of control where 0% means no effect
The depositor's hits bear a star; ? = inconclusive; . = not tested or not shown; ! = not confirmed by another sample; [ ] = dose if it differs, or a comment.

SMILES | p53 reactivation | MLL CXXC-DNA inh | ClpP mod | Menin-MLL TR inh | Menin MLL FP FL
C#Cc1ccc2c(c1)C(=O)N(C)Cc1c(C(=O)OCCCOC(=O)c3ncn4c3CN(C)C(=O)c3cc(C#C)ccc3-4)ncn1-2 | . | . | . | 0.9% | -4.1
COc1cc(OC)cc(-c2ncc3ccccn23)c1 | -10.8% | -6.1% | 25.1µM* | -10.0% | 0.9
CCCc1[nH]c(=O)c(C#N)c2c1COC(C)(C)C2 | 0.5% | 8.8% | 25.1µM* | -1.1% | 5.1
COc1ccc(-c2nc(C#N)c(NCc3ccco3)o2)cc1 | 1.4% | ? | 4.4% | ? | 0.0
O=C(Nc1ccc(-c2cscn2)cc1)C1CCCN(Cc2ccccc2)C1 (stereo not given) | 1.8% | -4.2% | -3.8% | . | .
COc1ccc(Cl)cc1C(=O)OCC(=O)Nc1cccnc1Cl | 7.0% | . | ? | . | .
Cc1nonc1OCCNCCNc1ccc([N+](=O)[O-])cc1Cl | -5.6% | 1.7% | . | 1.1% | 0.7
COc1ccc(-c2cc3ccccc3n2CC(O)CNCCO)cc1 (stereo not given) | -5.2% | 10.2% | 11.2µM* | . | -4.6
CCOC(=O)C(C)Sc1ccc2nnc(-c3ccc(OCC)cc3)n2n1 (stereo not given) | . | . | -5.5% | . | .
COC(=O)C1=C(C)NC2=C(C(=O)CCC2)C1c1cn(Cc2ccc(Cl)cc2Cl)nc1-c1ccccc1 (stereo not given) | -20.4% | -8.0% | 17.8µM* | -8.3% | 2.3
O=C(O)c1ccccc1NC(=O)N1CCOCC1 | 5.7% | -4.3% | . | -1.3% | 0.8
CSCC[C@H](NC(=O)[C@H](CC(C)C)NC(=O)CNC(=O)[C@H](Cc1ccccc1)NC(=O)[C@H](Cc1ccccc1)NC(=O)[C@H](CCC(N)=O)NC(=O)[C@H](CCC(N)=O)NC(=O)[C@@H]1CCCN1C(=O)[C@H](CCCCN)NC(=O)[C@@H]1CCCN1C(=O)[C@@H](N)CCCN=C(N)N)C(N)=O | . | . | . | -1.2% | -7.6
CCOc1ccc(CC(=O)N/N=C/c2cccnc2)cc1 | -0.1% | -1.2% | 15.8µM* | . | -2.7
O=c1cc(-c2ccccc2)oc2c1ccc1ccccc12 | . | . | . | 4.9%[24.8 µM] | -2.9
CC(=O)N1CC[C@@H]2CC(=O)CC[C@@H]21 | . | . | . | 3.4%[138 µM] | -5.6[138 µM]
COC(=O)c1ccc2[nH]c(C)c(CN3CCCC3)c(=O)c2c1 | 4.3% | 0.3% | 28.2µM* | -15.4% | 2.5
CCOC(=O)N1CCC(NC(=O)c2ccc3c(c2)N(C)CCS3)CC1 | -4.7% | 7.3% | 28.2µM* | -8.0% | 0.4
Cc1cc(C)n(-c2ncnc3sc(C)c(C)c23)n1 | -0.3% | -0.3% | 31.6µM* | -13.5% | 3.2
CCCN(Cc1cc2cc(C)ccc2[nH]c1=O)C(=O)c1ccccn1 | -0.7% | -4.2% | 1.0% | . | 1.4
Cc1c(NC(=O)COC(=O)c2cc(-c3ccc(-c4ccccc4)cc3)nc3ccccc23)c(=O)n(-c2ccccc2)n1C | ? | 1.9% | 10µM* | -0.4% | -2.0
Fc1ccc(-c2cc(-c3cccs3)cc(-c3ccccc3)n2)cc1 | 1.5% | -18.7% | 28.2µM* | . | 2.3
CC1CCN(S(=O)(=O)c2ccc(NC(=O)C3CSC4(C)CCC(=O)N34)cc2)CC1 (stereo not given) | 3.0% | . | 28.2µM* | . | .
COc1cc(C(=O)Oc2ccc3c(OC)c4ccoc4nc3c2OC)cc(OC)c1OC | . | . | . | -1.2% | -2.8
CC(C)(C)c1ccc(C(=O)C[n+]2cc(Br)cc(Br)c2)cc1 | . | . | -1.1% | . | .
COc1ccc2nc(SCC(=O)Nc3ccc(S(=O)(=O)N4CCCC4)cc3)c(C#N)cc2c1 | 2.9% | 27.6% | -4.1% | 15.8µM* | 12.9
SMILES | p53 reactivation | MLL CXXC-DNA inh | ClpP mod | Menin-MLL TR inh | Menin MLL FP FL
C(=Nc1cccc2c(N=Cc3ccco3)cccc12)c1ccco1 | -2.2% | -26.0% | 4.0% | ? | ?
CN(C)CCN(Cc1ccco1)C(=O)c1cc2c(Cl)nc3ccccc3c2s1 | -4.7% | 4.8% | -1.9% | -24.3% | -5.4
O=C(COC(=O)c1ccc(Br)cc1)Nc1cccnc1Cl | 0.9% | . | -2.0% | . | .
Cc1cc2n(n1)C(c1ccccc1)Nc1ccccc1-2 (stereo not given) | -4.9% | -0.6% | 25.1µM* | 17.4% | 3.7
CN(c1ncnc2c1c(-c1ccccc1)cn2-c1ccc(F)cc1)C1CCCCC1 | . | . | 28.2µM* | . | .
C=C1CC(C(=O)N/N=C/c2ccc(O)cc2)C1 | 18.8% | -3.7% | 11.2µM* | -7.3% | 2.2
CN1C(=S)SC(N(O)C(=O)Nc2ccccc2)C1(C)C (stereo not given) | 12.9% | 3.2% | 0.1% | 0.7% | -0.3
Cc1ccc(CNC(=O)C2CCN(C(=O)c3cnn(-c4ccccc4)c3-n3cccc3)CC2)cc1 | . | . | -1.8% | . | .
CC(C)CN1CCC(Oc2cccc(C(=O)NCCc3ccccc3)c2)CC1 | 39.8µM* | -1.8% | -0.8% | ? | -7.5
Cn1c(-c2ccc(N)cc2)nc2ccccc21 | ? | -4.0% | 2.82µM*! | -1.2% | -1.6
O=C(Cc1ccccc1)Nc1cccc(N2C(=O)C=CC2=O)c1 | -23.1% | 18.5% | 14.1µM* | -18.4% | 5.5
COc1ccc(OC)c(-c2csc(NC(=O)C3=COCCO3)n2)c1 | 10.2% | . | 31.6µM* | . | .
CCOC(=O)COc1ccccc1/C=N\NC(=O)c1cc2c(ccc3ccccc32)o1 | -7.1% | -0.3% | 28.2µM* | . | .
CCOc1ccc2[nH]c(=O)c(C(c3nnnn3C3CCCCC3)N3CCN(CC)CC3)cc2c1 (stereo not given) | 1.6% | 3.4% | 25.1µM* | -18.2% | -1.4
CC(C)(C)c1cc(NC(=O)CSc2nnc(NCc3ccccc3)s2)n(-c2ccccc2)n1 | 8.0% | -7.1% | -0.1% | -2.3% | -2.2
O=C(CN1C(=O)/C(=C\c2cccc(F)c2)Oc2ccccc21)N1CCN(c2ccccn2)CC1 | 0.1% | 1.5% | -73.7% | 11.4% | 2.8
Cc1cccc(Oc2ncnc3onc(C)c23)c1 | 3.6% | 4.0% | 0.4% | 22.1% | 3.9
O=C(C[n+]1ccccc1Br)c1ccc(-c2ccccc2)cc1 | . | . | -24.8% | . | .
O=C(O)c1ccc2cc[nH]c2c1 | 6.3% | -0.1% | 15.8µM* | -6.4% | 1.5
Cc1ccc2[nH]c(=O)c(CN(CCO)C(=O)NCc3ccccc3)cc2c1 | 2.5% | 2.7% | -21.2% | 12.0% | -0.4
c1ccc(C(c2ccccc2)N2CCN(C(c3ccccn3)c3nnnn3C3CCCC3)CC2)cc1 (stereo not given) | 5.4% | -8.9% | 22.4µM* | 0.3% | 1.9
CC(C)c1[nH]c(=O)c(C#N)c2c1COC(C)(C)C2 | -6.2% | 2.2% | 31.6µM* | 4.8% | 0.7
C1=Cc2ccccc2/C1=C\c1cc2c3c(c1)CCCN3CCC2 | . | . | -4.7% | . | .

Bioassay records as filed in PubChem BioAssay.
